Screening data (PubChem)
Only some compounds are listed: those with a hit (about 8.1% of all), similar ones and a draw of the others.
KB-3-1 tox: kills parental KB-3-1 adenocarcinoma cells; KB-3-1 viability, CellTiter-Glo ATP luminescence, 72 h; Potency, µM (doses to about 46.1 µM), usual class: cytotoxic; 1.4% of 400,000 active; AID 1347075; further: nearly all actives have a fitted effect of over 60% in size
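Here the drug-naive KB-3-1 line serves as comparator for MDR sub-line selectivity; cells received compound titrations, 72 h at 37 °C, then CellTiter-Glo readout.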
ELG1 DNA repair: blocks ELG1-dependent DNA repair in HEK293T cells; HEK293T ELG1-luciferase reporter, luminescence, 16 h; DNA damage induced by 5-fluorouridine; Potency, µM (series often up to 46.1 µM), hits mostly inhibitors; 2.3% of 330,000 active; further: nearly all actives have a fitted effect of over 55% in size
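Quantitative HTS, concentration-response format. 2,000 cells/well co-treated with 5-fluorouridine and compound, 16 hr in 5% CO2 at 37 °C; ONE-Glo luminescence read after 30 min.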
SW480 rereplic: inducers of DNA re-replication in SW480 colon cancer cells; Potency, µM (series often up to 46.1 µM), hits mostly activators; AID 624297; 1.8% of 340,000 active; SW480 DNA re-replication, Hoechst DNA content imaging, 48 h; further: nearly all actives have a fitted effect of over 55% in size
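Quantitative HTS format with DMSO vehicle controls; 48 hr drug incubation at 37 C, then 40 min Hoechst staining and scanning imager measurement at 405 nm excitation.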
MCF10A rerep: DNA re-replication induction in MCF 10a cells | AID 624296 | 2.9% of 350,000 active | Potency, µM (top dose mostly 46.1 µM), actives largely listed as activators | MCF 10A DNA re-replication, Hoechst nuclear intensity, 48 h; further: nearly all actives have a fitted effect of over 50% in size
KB-V1 cytotox: kills drug-selected multidrug resistant KB-V1 cells | KB-V1 MDR cells viability, CellTiter-Glo, 72 h | Potency, µM (highest dose often 46.1 µM), actives largely listed as cytotoxic | 3.4% of 400,000 active | AID 1347076; further: nearly all actives have a fitted effect of over 60% in size
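Potencies derive from concentration-effect curves fitted to normalized luminescence (CellTiter-Glo) of KB-V1 cells treated for 72 h at 37 degrees C in phenol-red-free DMEM containing 10% FBS.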
Numbers stand for hits; – = inactive; ? = inconclusive; · = no result shown; ! = a repeat was not active; [ ] = remark or other dose. The call rests on the fitted dose curve; in most records, active means well fitted curve in the direction sought with a large enough effect; inconclusive means small, poorly fitted or top-dose-only effect, or another doubt; inactive means no such curve, though single readings can be large; an effect the other way counts as inactive or inconclusive.

SMILES | KB-3-1 tox | ELG1 DNA repair | SW480 rereplic | MCF10A rerep | KB-V1 cytotox
c1ccc(Nc2c(-c3ccco3)nc3ccccn23)cc1 | – | ? | – | – | –
Clc1ccccc1-c1nnc2sc(-c3ccncc3)nn12 | – | ? | – | – | –
COc1ccc(NC(=O)CSc2ccc3nnc(-c4ccccn4)n3n2)cc1 | – | – | – | – | –
COc1ccc(-c2nn3c(-c4cccc(C)c4)nnc3s2)cc1OC | – | · | ? | ? | 16.4µM
COCCOC(=O)c1[nH]c2c(c1C)C(=O)CC(c1cc(OC)ccc1OC)C2 (stereo unspecified) | 8.2µM | – | 13µM | ? | ?
CCOC(=O)CC/C(=N\NC(N)=O)c1ccc(OC)c(Cl)c1 | – | – | – | – | 8.2µM
CCOC(=O)C1=C(c2ccccc2)NC(N)=NC1c1ccc(OCc2ccc(C(=O)OC)cc2)cc1 (stereo unspecified) | ? | – | ? | 18µM | ?
Cc1ccc(N/N=C(\Cc2nc3ccccc3[nH]2)c2ccccc2)cc1 | 1.2µM | ? | 1.8µM | ? | 3.7µM
S=c1[nH]nc(-c2cc3c(s2)-c2ccccc2CC3)o1 | – | ? | 8.2µM | ? | –
CC(=O)c1c(C)[nH]c(C(=O)Nc2ccc(C)c(S(=O)(=O)N(C)C)c2)c1C | – | ? | – | – | –
COc1cc(/C=C/C(=O)N[C@@H](Cc2c[nH]c3ccccc23)C(=O)O)ccc1O | – | – | – | – | ?
FC(F)(F)c1nnc2c(Sc3ccc(Cl)cc3)nc3ccccc3n12 | 3.7µM | – | ? | –[0.0737 µM] | ?
C=CCN(CC=C)C(=O)C(=O)c1cc(C)n(-c2ccc([N+](=O)[O-])cc2)c1C | – | – | – | – | 7.3µM
COC(=O)Cn1c(CN2CCc3ccccc3C2)nc2c1c(=O)n(C)c(=O)n2C | – | – | – | – | –
CCc1ccc(OCC(=O)O/N=C(\N)c2ccccn2)cc1 | – | ? | – | – | –
COc1ccc(OC)c(NC(=O)CS(=O)(=O)c2ccccc2)c1 | – | – | – | – | 18µM
O=C(N/N=C/c1ccccc1[N+](=O)[O-])c1ccc(COc2ccccc2-c2ccccc2)cc1 | ? | ? | – | – | 2.1µM
Cc1cc(C)cc(NC(=O)c2cc(S(=O)(=O)NCCC3=CCCCC3)ccc2F)c1 | – | · | · | · | ?
CCC(CC)C(=O)c1c[nH]c(C(=O)NN)c1 | – | – | ? | 10µM | –
Cc1cccc(N/C(N)=N/c2nc(C)c(Cc3ccccc3)c(=O)[nH]2)c1 | 20.6µM | – | – | – | –
COc1ccc(CCNC(=O)c2cc3c(=O)n4ccccc4nc3n(C3CCCCC3)c2=N)cc1 | – | 23.1µM | 2.31µM | ? | –
Cc1ccc(C)n1-c1ccc(N(C)C)cc1 | – | ? | ? | ? | –
COc1cc2cnc(CCCC#N)cc2cc1OC | – | ? | – | – | –
COc1ccc(Nc2nc(NCCO)nc(N3CCCC3)n2)cc1 | – | · | – | – | –
CCOC(=O)c1c(C)[nH]c(C(=O)CN2C(=O)NC3(CCCC3)C2=O)c1C | – | ? | – | – | –
SMILES | KB-3-1 tox | ELG1 DNA repair | SW480 rereplic | MCF10A rerep | KB-V1 cytotox
O=C(C1CCN(S(=O)(=O)c2cccnc2)CC1)N1CCN(c2ccc(Cl)cc2)CC1 | 13µM | 2.9µM | – | – | 6.5µM
Cc1ccc(-n2c3c(cc(C(=O)NCc4ccco4)c2=O)C(=O)CCC3)cc1 | – | ? | – | – | –
CN(C)CCC(=O)c1ccc2c(c1)OCO2 | ? | – | ? | 7.3µM | –
CN(C)c1nc(NCc2ccccc2)nc(SCC(=O)Nc2ccccc2)n1 | – | ? | – | ? | ?
O=C(CSc1ccccc1F)OCC(=O)N1CCN(C(=O)c2ccco2)CC1 | – | – | ? | – | –
Oc1ccc(Br)cc1/C=N/n1cnc2ccccc21 | – | ? | – | ? | 14.6µM
Cc1cc(NCc2ccccc2)nc(N2CCOCC2)n1 | – | – | – | – | –
S=c1[nH]c2ccc(Cl)cc2[nH]1 | – | – | – | – | 18µM
COc1ccc2nc(SCC(C)=O)c(C#N)cc2c1 | – | ? | – | – | –
